From PubChem BioAssay
Several values for one entry are separate records, joined by “and”; a condition that tells them apart may be missing. Identical values can stand only once. Inconclusive results are not listed. Activity calls are given as the source filed them. Unless noted, how the calls were made is not given here.

How the values were obtained:
[1] = system: Aerobactin synthetase IucA (Klebsiella pneumoniae); test: IucA aerobactin synthetase inhibitors, biochemical, Tocris library, absorbance (AID 1345561); details: purified IucA enzyme assay, absorbance (OD) read-out; stronger effect = lower value;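 tested at 8 µM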;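 further: 100% = enzyme without compound and 0% = no enzyme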
[2] = sensitizers of A549 cells to miR-34 induction, primary screen, imaging, A549 dox-inducible miR-34, nuclei and caspase counts (AID 1347080;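 active means compounds whose cell count with miR-34 switched on is under 0.7 times the count with it off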); details: A549 miR-34 inducible, Hoechst nuclei count, 48 h
[3] = viability rescue of complex I mutant cybrids, primary screen, cell-based, galactose medium, ATP luminescence (AID 1645843;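 active means z-score of at least 1.8 in each of two replicates, scored against plate mean and spread of sample wells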;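 further: positive z means more ATP and so rescue of galactose-driven cybrid death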); details: complex I mutant cybrid cells, 72 h, stronger effect = higher value
[4] = circadian clock period modulators, cell-based, LOPAC library, luminescence reporter (AID 2774); details: circadian reporter cells, at 7 µM, actives lie on both sides;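 further: values are relative to mean of DMSO wells on each plate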
[5] = system: Hepatitis C virus NS3 helicase; test: HCV NS3 helicase inhibitors, primary screen, biochemical, fluorescence polarization, LOPAC1280 library (AID 687035; in the data active means inhibition above about 37%); details: Purified HCV NS3 helicase, Cy5-dT15 ssDNA binding fluorescence polarization; stronger effect = higher value; concentration not given here
[6] = Cy5 fluorescence quenching or enhancement artefacts, artefact control for HCV NS3 helicase inhibitor project, biochemical, LOPAC1280 (AID 687037); details: Cy5-DNA-NS3h complex fluorescence interference counterscreen
[7] = system: Aerobactin synthetase IucA (Klebsiella pneumoniae, hypervirulent); test: IucA enzyme inhibition, biochemical, LOPAC library, absorbance readout (AID 1346212); details: IucA enzyme assay, absorbance (OD) readout; stronger effect = lower value;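 tested at 8 µM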;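 further: 100% = no compound wells and 0% = no enzyme wells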
[8] = phospholipid biosynthesis inhibitors in animal cells, primary screen, cell-based, LOPAC library, screen 4 (AID 1347384); details: phospholipid biosynthesis inhibition screen, at 10 µM
[9] = growth inhibition of DIPG glioma cells, dose response, cell-based, SU-DIPG-IV, MIPE4.0, CellTiter-Glo, qHTS (AID 1347063; cut-off not given, nearly all actives have AC50 up to about 30 µM;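 further: compound exposure lasted 48 hours before the viability readout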); details: SU-DIPG-IV viability, CellTiter-Glo ATP luminescence
[10] = growth inhibition of DIPG glioma cells, dose response, cell-based, SU-DIPG-XIII, MIPE5.0, CellTiter-Glo, qHTS (AID 1347064; cut-off not given, nearly all actives have AC50 up to about 23 µM;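 further: cells exposed to compound for 48 hours before the viability read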); details: SU-DIPG-XIII viability, CellTiter-Glo ATP luminescence
[11] = viability loss in pontine glioma line – cell-based, SU-DIPG-XXV, MIPE5.0, CellTiter-Glo, qHTS, dose response (AID 1347065; cut-off not given, nearly all actives have AC50 up to about 26 µM;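 further: cells exposed to compound for 48 hours before ATP readout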); details: CellTiter-Glo ATP luminescence
[12] = SU-DIPG-VI glioma cell viability, MIPE4.0 library, CellTiter-Glo luminescence, qHTS (AID 1347066; cut-off not given, nearly all actives have AC50 up to about 30 µM;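 further: cells exposed to compound for 48 hours before readout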); details: CellTiter-Glo ATP luminescence
[13] = JHH-DIPG-1 glioma cell viability, MIPE5.0 library, CellTiter-Glo luminescence, qHTS (AID 1347067; cut-off not given, nearly all actives have AC50 up to about 26 µM;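 further: cells exposed to compound for 48 hours before readout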); details: JHH-DIPG-1 glioma viability, CellTiter-Glo ATP luminescence
[14] = stronger effect = lower value, cell number ratio, induced over uninduced
[15] = measured here: relative caspase fold change +Dox/-Dox
[16] = measured here: total cells with miR-34 induction, stronger effect = lower value
[17] = measured here: total cells without miR-34 induction

CCC(Oc1ccc(Cl)cc1)C(=O)OC1CC2CCC(C1)N2C (stereo unspecified)
remaining activity [1]: 88.1% (inactive) | fold change [2, 14]: 0.91 (inactive) | fold change [2, 15]: 1.03 | cell count [2, 16]: 8430 | cell count [2, 17]: 9270 | z-score [3]: -0.285 (inactive)

CC(N)Cc1c[nH]c2ccc(O)cc12 (stereo unspecified)
period change [4]: -0.08 h (inactive) | inhibition [5]: -7% (inactive) | fluorescence ratio (interference) [6]: 0.9 (inactive) | remaining activity [1]: 105% (inactive) | remaining activity [7]: 122% (inactive) | fold change ([2]; stronger effect = lower value): 1.02 (inactive) and 0.98 (inactive) | fold change [2, 15]: 1.63 and 0.84 | cell count [2, 16]: 11100 and 9190 | cell count [2, 17]: 10900 and 9370 | outcome [8]: inactive | z-score [3]: 0.365 (inactive) and 0.08 (inactive)

COc1ccc(C(=O)c2c(C)n(CCN3CCOCC3)c3cc(I)ccc23)cc1
remaining activity [1]: 93.9% (inactive) | AC50 [9]: 20.9 µM (active) | AC50 [10]: 23.5 µM (active) | AC50 [11]: 16.6 µM (active) | AC50 [12]: 23.5 µM (active) | AC50 [13]: 23.5 µM (active) | fold change ([2]; stronger effect = lower value): 1.09 (inactive) | fold change [2, 15]: 0.642 | cell count [2, 16]: 2860 | cell count [2, 17]: 2630 | z-score [3]: -0.38 (inactive)

CCOC(=O)c1ncc2[nH]c3ccc(OCc4ccccc4)cc3c2c1COC
remaining activity [1]: 105% (inactive) | fold change [2, 14]: 0.974 (inactive) | fold change [2, 15]: 1.71 | cell count [2, 16]: 2080 | cell count [2, 17]: 2130 | z-score [3]: -0.79 (inactive)

O[C@H]1[C@H](O)[C@@H](O)CN2CC[C@H](O)[C@H]12
remaining activity [1]: 107% (inactive) | fold change ([2]; stronger effect = lower value): 0.875 (inactive) and 0.917 (inactive) | fold change [2, 15]: 1.02 and 1.4 | cell count [2, 16]: 4910 and 9170 | cell count [2, 17]: 5610 and 10000 | z-score [3]: 0.34 (inactive)

NC1(c2ccccc2Cl)CCCCC1=O (stereo unspecified)
remaining activity [1]: 88.2% (inactive) | fold change ([2]; stronger effect = lower value): 0.898 (inactive) | fold change [2, 15]: 1.86 | cell count [2, 16]: 9020 | cell count [2, 17]: 10000 | z-score [3]: 1.53 (inactive)

CCNC(=O)[C@H]1O[C@@H](n2cnc3c(N)ncnc32)[C@H](O)[C@@H]1O
remaining activity [1]: 122% (inactive) | remaining activity [7]: 120% (inactive) | fold change [2, 14]: 0.978 (inactive) | fold change [2, 15]: 0.831 | cell count [2, 16]: 8940 | cell count [2, 17]: 9140 | z-score [3]: -0.23 (inactive)

C[N+]1(C)CCc2cc3c(cc2[C@H]1[C@@H]1OC(=O)c2c1ccc1c2OCO1)OCO3
period change [4]: -0.02 h (inactive) | inhibition [5]: -3% (inactive) | fluorescence ratio (interference) [6]: 1 (inactive) | remaining activity [1]: 123% (inactive) and 114% (inactive) | remaining activity [7]: 119% (inactive)

COc1ccc(-n2nc(C(F)(F)F)cc2-c2ccc(Cl)cc2)cc1
period change [4]: 0.125 h (inactive) | remaining activity [1]: 119% (inactive) | remaining activity [7]: 109% (inactive) | fold change [2, 14]: 0.91 (inactive) | fold change [2, 15]: 0.729 | cell count [2, 16]: 7020 | cell count [2, 17]: 7710 | z-score [3]: -0.695 (inactive)

CC(N)Cc1c[nH]c2ccc(OCc3cccs3)cc12 (stereo unspecified)
period change [4]: -0.015 h (inactive) | inhibition [5]: -2% (inactive) | fluorescence ratio (interference) [6]: 0.9 (inactive) | remaining activity [1]: 105% (inactive) | fold change ([2]; stronger effect = lower value): 1.09 (inactive) and 1.04 (inactive) and 0.983 (inactive) | fold change [2, 15]: 0.892 and 0.841 and 0.895 | cell count [2, 16]: 9650 and 5700 and 7970 | cell count [2, 17]: 8810 and 5500 and 8110 | outcome [8]: inactive | z-score [3]: -0.655 (inactive) and -0.22 (inactive)
